Shh pathway inh: Hedgehog pathway signaling inhibitors, primary screen, luminescence, Shh-LIGHT2 cells, Gli-luciferase. Shh-LIGHT2 Gli-luciferase reporter, 30 h. inhibition, % (test concentration not listed). hit rate 2.1% among 22,000;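 active = mean inhibition across valid replicates above about 65%, limit read from the data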;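 also: pathway switched on by Shh-conditioned medium diluted 1 in 25 in low serum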
NOMO-1 viab: NOMO-1 AML cell viability reduction, primary screen, STK33 inhibitor project, CellTiter-Glo luminescence | hit rate 7.5% among 37,000 | AID 2330, 2010 | NOMO-1 AML viability, 72 h | inhibition, % (no concentration beside the values); in the data active = inhibition above about 80%
PD-1 reverse act: activators reversing PD-1 mediated T-cell inhibition, primary screen, luminescence, primary human CD4 T cells, PD-L1 beads. 29,000 tested, under 10 active. activation, % (concentration not given with the values). CellTiter-Glo 96 h; call rule not given here;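 also: 0% = median vehicle wells and 100% = positive control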
Active calls of the source: *; ? = inconclusive; nt = no result shown; ! = not confirmed by another sample. Rows were chosen to be rich in hits. Some 7.7% of all compounds tested hit in one or more screens of this group.

SMILES | Shh pathway inh | NOMO-1 viab | PD-1 reverse act
O=C(Cn1cc(Br)c([N+](=O)[O-])n1)Nc1ccccc1F | nt | 19.1 | -0.4
COc1ccc(NC(=O)Nc2ccc3c(c2)CC(=O)N([C@@H](C)CO)C[C@H](C)[C@@H](CN(C)Cc2ccc(-c4ccccc4)cc2)O3)cc1 | 4.7 | 12.8 | nt
Cc1cc(C)c2c(N)c(C(=O)c3cccs3)sc2n1 | 2.1 | 7.9 | -0.4
C/C=C(/C)C(=O)O[C@H]1[C@H](OC(=O)/C(C)=C\C)[C@]2(CO)[C@H](O)C[C@]3(C)C(=CCC4[C@@]5(C)CC[C@H](OC6OC(C(=O)O)C(O)C(OC7OC(C)C(O)C(OC8OC(CO)C(O)C(O)C8O)C7O)C6O)C(C)(C)C5CC[C@]43C)[C@@H]2CC1(C)C (some centres not stated) | 99.0* | 121.9* | -38.3
COc1ccccc1C1C(C(=O)c2sc(C)nc2C)C(=O)C(=O)N1CCCN1CCOCC1 (configuration not stated) | nt | 17.6 | 1.3
COC(=O)c1ccccc1NC(=O)CN(c1cccc(F)c1)S(C)(=O)=O | nt | -4.5 | nt
O=c1cc(CSc2cccc3cccnc23)c2ccc(O)cc2o1 | 7.0 | 110.4* | -5.7
COC(=O)c1cc(O)cc(O)c1C(=O)c1c(O)c(Cl)c(C)c(Cl)c1OC | -41.3 | 7.3 | -3.3
O=c1c2ccccc2nnn1CN1CCCCC1 | 42.6 | 22.0 | 0.0
CC1(C)CC[C@@]2(C(=O)O[C@@H]3O[C@H](CO)[C@@H](O)[C@H](O)[C@H]3O)C(C1)C1=CCC3[C@@]4(C)CC[C@@H](O[C@@H]5O[C@H](CO)[C@@H](O)[C@H](O)[C@H]5O[C@@H]5O[C@H](CO)[C@@H](O)[C@H](O)[C@H]5O)C(C)(C)C4CC[C@@]3(C)[C@]1(C)C[C@H]2O (some centres not stated) | -38.8 | 6.8 | 1.8
C[C@H]1CN([C@@H](C)CO)C(=O)Cc2cc(NC(=O)Nc3ccc4c(c3)OCO4)ccc2O[C@H]1CN(C)CC1CCCCC1 | -9.8 | 31.0 | 3.0
C[C@@H]1CN([C@@H](C)CO)C(=O)Cc2cc(NC(=O)Nc3ccccc3)ccc2O[C@@H]1CN(C)S(=O)(=O)c1ccccc1 | -10.0 | 53.4 | nt
Cc1ccc(SCCCCSc2nc(C)cc(=O)[nH]2)cc1 | nt | -3.0 | -1.0
O=C(CC1(O)C(=O)N(Cc2cccc3ccccc23)c2ccccc21)c1ccco1 (configuration not stated) | nt | 110.9* | nt
Cc1c(CCC(=O)O)c(=O)oc2cc(OCc3cccc(F)c3)ccc12 | nt | 23.5 | 2.0
CCn1c(SCC(=O)Nc2ccc(Cl)cc2Cl)nnc1-c1ccccc1F | nt | -3.1 | -0.4
O=C(C(C(=O)N1CCCCC1)C12CC3CC(CC(C3)C1)C2)N1CCCCC1 | nt | 13.7 | 2.1
Cc1nn(Cc2ccc(F)cc2)c(C)c1NC(=O)c1cc(-c2cccnc2)nc2c(Cl)cccc12 | nt | 53.9 | nt
C[C@H](CO)N1C[C@H](C)[C@@H](CN(C)CC2CCCCC2)Oc2ccc(NC(=O)Nc3cccc4ccccc34)cc2C1=O | 6.9 | 32.3 | 0.1
COC(=O)c1cccc(NC(=O)CN(c2cccc(F)c2)S(C)(=O)=O)c1C | nt | 97.6* | nt
O=C(COc1ccc(Cl)cc1Cl)Nc1ccc(O)c(-c2nc3ccccc3s2)c1 | nt | 103.1* | 0.4
Cc1nc2c([nH]1)C(c1ccc(C(C)C)cc1)C(C#N)=C(N)O2 (configuration not stated) | -9.2 | 41.9 | -1.1
C[C@H]1CN([C@@H](C)CO)C(=O)c2cc(NC(=O)Nc3ccc(C(F)(F)F)cc3)ccc2O[C@H]1CN(C)C(=O)NC1CCCCC1 | -14.5 | 103.4* | -2.5
C[C@H]1CN([C@@H](C)CO)C(=O)c2cc(NC(=O)Nc3ccc4c(c3)OCO4)ccc2O[C@@H]1CN(C)Cc1ccc(C(F)(F)F)cc1 | 4.4 | 11.1 | 1.6
CCc1nc2sc(C)c(C)c2c(=O)n1N | -25.4 | 22.1 | 4.5
SMILES | Shh pathway inh | NOMO-1 viab | PD-1 reverse act
Cc1ccc(S(=O)(=O)Nc2ccc3c(c2)C(=O)N([C@@H](C)CO)C[C@H](C)[C@H](CN(C)Cc2ccc(C(=O)Nc4ccccc4N)cc2)O3)cc1 | nt | 109.9* | -0.9
O=C1/C(=C/c2ccc(-c3nn[nH]n3)cc2)C(c2ccccc2)Oc2ccccc21 (configuration not stated) | 73.8* | 57.1 | -9.4
COc1ccc(-c2ccc(C#N)c(SCC(=O)Nc3cccc(C(F)(F)F)c3)n2)cc1 | nt | -3.2 | nt
Cc1noc(C)c1S(=O)(=O)Nc1ccc2c(c1)CC(=O)N([C@H](C)CO)C[C@@H](C)[C@@H](CN(C)Cc1ccc(C(=O)Nc3ccccc3N)cc1)O2 | nt | 99.8* | -0.6
COc1ccc(S(=O)(=O)N(C)C[C@H]2Oc3ccc(NC(=O)NC4CCCCC4)cc3CC(=O)N([C@@H](C)CO)C[C@H]2C)cc1 | 10.3 | -5.1 | nt
Cc1cccc(C2Sc3ccccc3N=C3c4ccccc4C(=O)C32)c1 (configuration not stated) | -13.9 | 103.7* | 0.1
C[C@@H]1CN([C@H](C)CO)C(=O)Cc2cc(NC(=O)Nc3ccc(F)cc3)ccc2O[C@@H]1CN(C)S(=O)(=O)c1ccc(Cl)cc1 | 26.0 | 5.9 | -1.8
Cc1ccc(N(C(C)C(N)=O)S(C)(=O)=O)cc1C (configuration not stated) | nt | -0.9 | -0.5
C[C@H](CO)N1C[C@H](C)[C@H](CN(C)C(=O)Nc2cccc3ccccc23)Oc2c(NC(=O)Nc3ccccc3)cccc2C1=O | -32.2 | 13.9 | -1.2
COc1c(-c2coc3cc4c(cc3c2=O)CC(O)C(C)(C)O4)ccc2c1C=CC(C)(C)O2 (configuration not stated) | 90.8* | 101.5* | nt
C[C@@H]1CN([C@H](C)CO)C(=O)c2cc(NC(=O)Cc3cn(C)c4ccccc34)ccc2O[C@H]1CN(C)Cc1ccc(Cl)c(Cl)c1 | 9.2 | ? | 0.2
CNCCC(Oc1ccc(C(F)(F)F)cc1)c1ccccc1 (configuration not stated) | 0.1 | 119.4*! | 2.7
Cc1ccc2c(c1)c(-c1ccccc1)c(-c1ccccc1)n2CC(O)CN1CCN(CCO)CC1 (configuration not stated) | nt | 90.5* | -7.8
Cc1ccc(C(=O)C2C(=O)C(=O)N(Cc3ccco3)C2c2ccc(F)cc2)o1 (configuration not stated) | nt | -13.2 | 2.2
CSc1ccc(C(Nc2ccccn2)c2cc(Cl)c3cccnc3c2O)cc1 (configuration not stated) | nt | 112.5* | -9.1
CCCCN1C(=O)[C@H]2Cc3c([nH]c4ccccc34)[C@H](c3ccc(OC)cc3)N2C1=O | 79.0* | 51.8 | -1.4
COc1cc([N+](=O)[O-])cc(CN2CCN(CCO)CC2)c1O | nt | -17.9 | 2.6
C[C@H]1CN([C@@H](C)CO)C(=O)Cc2cc(NC(=O)CCCCCC(=O)Nc3ccccc3N)ccc2O[C@@H]1CN(C)Cc1ccc(-c2ccccc2)cc1 | nt | 140.4* | 0.3
C[C@@H]1CN([C@H](C)CO)C(=O)c2cc(NC(=O)Nc3ccc(F)cc3)ccc2O[C@@H]1CN(C)C(=O)Nc1ccc(C(F)(F)F)cc1 | -4.5 | 48.2 | -1.9
C[C@@H]1CN([C@@H](C)CO)C(=O)c2cccc(NC(=O)Nc3ccc(C(F)(F)F)cc3)c2O[C@@H]1CN(C)Cc1ccc(C(=O)Nc2ccccc2N)cc1 | nt | 128.4* | -5.8
Cc1c(NC(=O)CN(c2cccc(Br)c2)S(C)(=O)=O)cccc1[N+](=O)[O-] | nt | 1.9 | -0.4
COC(=O)c1ccccc1NC(=O)CN(c1ccc(F)c(Cl)c1)S(C)(=O)=O | nt | -2.5 | 0.3
C[C@@H]1CN([C@H](C)CO)C(=O)Cc2cc(NS(=O)(=O)c3ccc(Cl)cc3)ccc2O[C@H]1CN(C)Cc1ccc(-c2ccccc2)cc1 | -0.4 | 65.8 | -1.1

Screening results (PubChem)
